{"source": "PubChem BioAssay (EPA / NIEHS)", "note": "Calls of active or inactive are those of the source. The calls were made as follows: active = hit-call score of the fitted dose curve at least 0.9, where 1 is the maximum; inactive = score below 0.9.", "data": [{"target": "Transcription factor Sp1 (Homo sapiens) (UniProt P08047)", "sequence (P08047 whole entry, looked up)": "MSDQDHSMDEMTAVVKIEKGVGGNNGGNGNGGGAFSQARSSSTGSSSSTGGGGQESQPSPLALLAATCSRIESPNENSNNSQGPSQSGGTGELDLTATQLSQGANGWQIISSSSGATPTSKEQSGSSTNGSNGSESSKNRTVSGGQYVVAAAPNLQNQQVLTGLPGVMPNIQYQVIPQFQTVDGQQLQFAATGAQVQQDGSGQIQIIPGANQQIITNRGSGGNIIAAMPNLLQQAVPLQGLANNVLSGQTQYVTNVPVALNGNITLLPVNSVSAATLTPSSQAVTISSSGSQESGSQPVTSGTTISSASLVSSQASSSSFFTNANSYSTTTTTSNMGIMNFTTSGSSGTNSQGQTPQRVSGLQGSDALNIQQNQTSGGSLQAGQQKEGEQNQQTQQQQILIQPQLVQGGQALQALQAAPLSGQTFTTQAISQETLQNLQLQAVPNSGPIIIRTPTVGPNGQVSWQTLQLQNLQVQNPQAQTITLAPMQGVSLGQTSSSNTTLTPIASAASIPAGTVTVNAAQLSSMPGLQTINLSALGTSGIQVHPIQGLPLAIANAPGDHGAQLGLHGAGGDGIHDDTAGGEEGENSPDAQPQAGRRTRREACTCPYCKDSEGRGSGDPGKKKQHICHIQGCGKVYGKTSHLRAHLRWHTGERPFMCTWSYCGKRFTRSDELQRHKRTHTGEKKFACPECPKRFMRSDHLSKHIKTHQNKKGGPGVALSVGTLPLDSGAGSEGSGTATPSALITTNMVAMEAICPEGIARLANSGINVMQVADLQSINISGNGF", "test": "ATG_Sp1_CIS: Attagene CIS-FACTORIAL HepG2 Assay for human Specificity Protein 1 (Sp1) (AID 2282961)", "settings": "HepG2 Sp1 cis-reporter transcription, actives raise or lower the signal", "how_it_was_run": "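Endogenous Sp1 activity was gauged in human liver HepG2 cells bearing transfected reporter units under a cis-regulating promoter. After 24 h dosing, reporter mRNA was quantified by RT-PCR with capillary electrophoresis, and activity fitted bidirectionally versus DMSO.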", "values": [{"smiles": "C[Si](C)(C)O[Si](C)(C)C", "outcome": "inactive"}, {"smiles": "CCCN(CCC)S(=O)(=O)c1ccc(C(=O)O)cc1", "outcome": "inactive"}, {"smiles": "C=C1CC[C@H](O)C/C1=C/C=C1\\CCC[C@]2(C)[C@@H]([C@H](C)/C=C/[C@H](C)C(C)C)CC[C@@H]12", "outcome": "inactive"}, {"smiles": "CCC(C)S", "note": "(stereo not drawn)", "outcome": "inactive"}, {"smiles": "CCCCCCC(CO)CCCC", "note": "(stereo not drawn)", "outcome": "inactive"}, {"smiles": "CCN(CC)C(=O)N(CC)CC", "outcome": "inactive"}, {"smiles": "COC(=O)c1ccc([N+](=O)[O-])cc1", "outcome": "inactive"}, {"smiles": "c1ccc2[nH]cnc2c1", "outcome": "inactive"}, {"smiles": "COC(=O)C=C(C)CCC=C(C)C", "outcome": "inactive"}, {"smiles": "CC(C)(N=C=O)c1cccc(C(C)(C)N=C=O)c1", "outcome": "inactive"}, {"smiles": "N#Cc1ccc(CC(=O)c2cccc(C(F)(F)F)c2)cc1", "outcome": "inactive"}, {"smiles": "O=[N+]([O-])c1cccc(Cl)c1", "outcome": "inactive"}, {"smiles": "CCCCC1(COC(=O)CCC(=O)O)C(=O)N(c2ccccc2)N(c2ccccc2)C1=O", "outcome": "inactive"}, {"smiles": "Nc1ccc2cc(S(=O)(=O)O)cc(O)c2c1N=Nc1ccccc1C(F)(F)F", "outcome": "inactive"}, {"smiles": "CCC1(C)NC(=O)NC1=O", "note": "(stereo not drawn)", "outcome": "inactive"}, {"smiles": "CC1C2CC(CC2C2CCCC(O)C2)C1(C)C", "note": "(stereo not drawn)", "outcome": "inactive"}, {"smiles": "CCCC(O)C(O)CO", "note": "(stereo not drawn)", "outcome": "inactive"}, {"smiles": "CC(C)CC(C)CC(O)CC(C)C", "note": "(stereo not drawn)", "outcome": "inactive"}, {"smiles": "CCOC(=O)C(C#N)=C(c1ccccc1)c1ccccc1", "outcome": "inactive"}, {"smiles": "Cc1ccc(S(N)(=O)=O)cc1", "outcome": "inactive"}, {"smiles": "CC1(C)O[C@@H]2C[C@H]3[C@@H]4CCC5=CC(=O)C=C[C@]5(C)[C@@]4(F)[C@@H](O)C[C@]3(C)[C@]2(C(=O)CO)O1", "outcome": "inactive"}, {"smiles": "CC(C)(CO)[C@@H](O)C(=O)NCCC(=O)O", "outcome": "inactive"}, {"smiles": "Cc1c(Cl)cccc1[N+](=O)[O-]", "outcome": "inactive"}, {"smiles": "CC1(C)COCN1", "outcome": "inactive"}, {"smiles": "CCCOC(=O)c1c(Cl)c(Cl)c(Cl)c(Cl)c1C(=O)OCCC", "AC50": "67.1 µM (active)"}, {"smiles": "CC(C)Nc1nc(N)nc(Cl)n1", "outcome": "inactive"}, {"smiles": "OCCCCC(O)CO", "note": "(stereo not drawn)", "outcome": "inactive"}, {"smiles": "Cc1cc(=O)oc2cc(N(C)C)ccc12", "outcome": "inactive"}, {"smiles": "CS(=O)(=O)OCCCCOS(C)(=O)=O", "outcome": "inactive"}, {"smiles": "CCOC(=O)C1OC1c1ccccc1", "note": "(stereo not drawn)", "outcome": "inactive"}, {"smiles": "CCOc1ccc(N=Nc2ccc(C=Cc3ccc(N=Nc4ccc(OCC)cc4)cc3S(=O)(=O)O)c(S(=O)(=O)O)c2)cc1", "outcome": "inactive"}, {"smiles": "CN(C)c1cccc(O)c1", "outcome": "inactive"}, {"smiles": "O=C(O)CCCCCCCCCCCC(=O)O", "outcome": "inactive"}, {"smiles": "N[C@@H](Cc1cc(I)c(Oc2cc(I)c(O)c(I)c2)c(I)c1)C(=O)O", "outcome": "inactive"}, {"smiles": "O=C(c1ccccc1)C(O)c1ccccc1", "note": "(stereo not drawn)", "outcome": "inactive"}, {"smiles": "C[Si]1(C)O[Si](C)(C)O[Si](C)(C)O1", "outcome": "inactive"}, {"smiles": "COc1cc(Cl)c(OC)cc1N", "outcome": "inactive"}, {"smiles": "C=CCCC(=O)/C=C/C1C(C)=CCCC1(C)C", "note": "(stereo not drawn)", "outcome": "inactive"}]}]}
